Test results from PubChem BioAssay.
The source made the active and inactive calls.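 Rule for the calls, unless noted: active = inhibition of the reporter signal at or above 50%; inactive = inhibition below 50%.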

Tests used:
[1] = inhibitors of TNFa-induced NFkB p65 translocation, primary screen, imaging, HUVEC, MLSMR starter and 10KST1 sets (AID 438;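 active = inhibition above 20% together with a positive visual image hit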;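 note: compound added about 3h40 before a 20 min TNFalpha stimulation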;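 for inhibition: signal is the nuclear over cytoplasmic p65 intensity ratio per well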); details: HUVEC TNFa-induced p65 nuclear translocation; cell count: measured here: nuclei count (cytotoxicity indicator), at 2.08 µM; inhibition: at 2 µM, stronger effect = higher value, 0% TNFa-plus-vehicle, 100% no-TNFa wells
[2] = reduction of polyQ htt aggregates in cells – imaging, exon1htt(103Q)mCFP cells, high-content imaging, primary screen (AID 483;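 active = visual image review flags a hit and inhibition of aggregation exceeds 20%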;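 note: compound exposure lasted 3 days before fixation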;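 for nuclei count: percent of the per-plate median nuclei count of sample wells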); details: exon1htt(103Q)mCFP cell line, aggregate imaging, at 2 µM; inhibition of aggregation: stronger effect = higher value; nuclei count: measured here: cell count, toxicity
[3] = endothelial E-selectin expression blockers – imaging, HUVEC, immunofluorescence, MLSMR starter and 10KST1 sets, primary screen (AID 487;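 active = visually confirmed hit in the image check and inhibition above 20%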;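 for inhibition: signal is fraction of cell area covered by stained E-selectin grains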;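 for nuclei count: 100% = median nuclei count of all wells on the same plate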); details: HUVEC TNFalpha-induced E-selectin immunofluorescence imaging, at 2 µM; inhibition: stronger effect = higher value; nuclei count: measured here: cell number, toxicity
[4] = molecular target: Voltage-gated potassium channel subunit beta-2 (Rattus norvegicus) (UniProt P62483); test: inhibitors of rat Kvbeta2 reductase activity – biochemical, NADPH fluorescence, primary screen (AID 622;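 active = fluorescence slope higher than the sample average by over 3 SD, cut at about -0.22 in these data, passing the limit was not always enough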;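 note: slope of raw intensity against log time taken from 70 to 1610 s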); details: recombinant KvBeta, 4-cyanobenzaldehyde reduction, at 10 µM, stronger effect = higher value
Sequence of Voltage-gated potassium channel subunit beta-2 (Rattus norvegicus) (P62483 whole entry, looked up): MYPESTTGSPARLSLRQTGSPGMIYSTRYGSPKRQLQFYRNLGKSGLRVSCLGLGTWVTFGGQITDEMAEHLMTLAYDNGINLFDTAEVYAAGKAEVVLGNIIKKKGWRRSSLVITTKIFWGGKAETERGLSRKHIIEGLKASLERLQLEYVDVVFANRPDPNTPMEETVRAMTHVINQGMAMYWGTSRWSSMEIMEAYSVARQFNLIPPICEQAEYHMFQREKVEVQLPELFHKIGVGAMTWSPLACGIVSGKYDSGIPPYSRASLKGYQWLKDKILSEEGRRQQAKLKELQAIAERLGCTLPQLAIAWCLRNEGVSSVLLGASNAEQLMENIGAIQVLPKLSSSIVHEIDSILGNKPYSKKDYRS

[5] = molecular target: Voltage-gated potassium channel subunit beta-2 (Rattus norvegicus) (UniProt P62483); test: enhancers of rat Kvbeta2 NADPH turnover – biochemical, NADPH fluorescence, primary screen (AID 623;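 active = NADPH fluorescence slope more negative than the mean of all samples by about 3 SD, 99.7% confidence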;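 note: fluorescence intensity change per second fitted from 20 to 320 s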); details: Recombinant KvBeta, NADPH fluorescence decrease slope, 10 min; at 10 µM; stronger effect = lower value
[6] = molecular target: Alpha-2C adrenergic receptor (Homo sapiens) (UniProt P18825); test: compounds altering alpha2C-coupled GIRK flux – cell-based, HEK293 alpha2C/GIRK1/2, thallium flux, primary screen (AID 624;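 active = fluorescence slope after compound addition differing from the mean of all screened samples at 99.7% confidence, in either direction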;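 note: slope of fluorescence ratio to pre-addition baseline per second over 15 to 24 s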); details: thallium flux BTC fluorescence, at 10 µM, actives lie on both sides
Sequence of Alpha-2C adrenergic receptor (Homo sapiens) (P18825 whole entry, looked up): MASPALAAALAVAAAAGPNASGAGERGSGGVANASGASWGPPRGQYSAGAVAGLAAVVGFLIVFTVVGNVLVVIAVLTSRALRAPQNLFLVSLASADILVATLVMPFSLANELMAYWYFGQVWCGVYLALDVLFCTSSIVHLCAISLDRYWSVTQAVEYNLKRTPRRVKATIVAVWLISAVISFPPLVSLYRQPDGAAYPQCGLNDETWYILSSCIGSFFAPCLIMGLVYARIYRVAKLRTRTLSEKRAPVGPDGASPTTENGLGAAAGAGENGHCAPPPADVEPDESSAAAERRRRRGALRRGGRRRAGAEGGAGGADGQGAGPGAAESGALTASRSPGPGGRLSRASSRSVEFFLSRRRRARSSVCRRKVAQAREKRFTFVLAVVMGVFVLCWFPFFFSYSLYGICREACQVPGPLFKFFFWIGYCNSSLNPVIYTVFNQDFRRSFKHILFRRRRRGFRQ

[7] = blockers of RIG-like receptor reporter activation – cell-based, Sendai virus stimulus, luciferase, 10K MLSCN set, TLR/RLR signaling modifier project, primary screen (AID 602276;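 active = inhibition at or above 50% at 10 µM; inactive = inhibition below 50%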;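 note: firefly luciferase from ISG56 promoter only with Renilla not read in this screen; 0% = Sendai virus plus DMSO and 100% = medium plus DMSO without virus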); details: HEK293 RL24 IRF3 luciferase reporter, at 10 µM, stronger effect = higher value
[8] = TLR3 IRF3 reporter activation blockers – cell-based, poly I:C stimulus, luciferase, 10K MLSCN set, primary screen (AID 602277); details: HEK293-TLR3 RL24 IRF3 luciferase reporter, at 10 µM, stronger effect = higher value

Compound	cell count [1]	inhibition [1]	inhibition of aggregation [2]	nuclei count [2] [%]	inhibition [3]	nuclei count [3] [%]	fluorescence slope [4]	NADPH fluorescence slope [5]	slope [6]	inhibition [7]	inhibition [8]
CCOc1cccc(C(=O)N(Cc2ccc(F)cc2)C2CCS(=O)(=O)C2)c1 (stereo not drawn)	461	9.3% (inactive)	-23.1% (inactive)	92.3	-116% (inactive)	219	-0.415 (inactive)	-3.8e-05 (inactive)	0.0041 (inactive)	14.6% (inactive)	40.1% (inactive)
O=C(CSc1nnnn1-c1ccccc1Cl)Nc1ccc2c(c1)OCCO2	660	-3.4% (inactive)	3.2% (inactive)	107	-55% (inactive)	118	-0.548 (inactive)	-5.9e-05 (inactive)	0.00706 (inactive)	15.2% (inactive)	30.5% (inactive)
CCC(=O)Nc1ccc2nc(SCC(=O)N3CCCC3)sc2c1	709	-23.3% (inactive)	-2.1% (inactive)	102	-56.1% (inactive)	122	-0.503 (inactive)	-2.8e-05 (inactive)	0.00507 (inactive)	-25.3% (inactive)	-44.2% (inactive)
CCOc1ccc(NC(=O)C(C)Sc2nnc(C)n2C)cc1 (stereo not drawn)	574	-9.5% (inactive)	19.3% (inactive)	74.5	-33.5% (inactive)	119	-0.591 (inactive)	-1.5e-05 (inactive)	0.00656 (inactive)	-2.49% (inactive)	20.8% (inactive)
CCOc1ccc(Cn2nnc(C(=O)Nc3cc(C)cc(C)c3)c2N)cc1	751	-0.6% (inactive)	12.1% (inactive)	100	-46.9% (inactive)	108	-0.521 (inactive)	-2.6e-05 (inactive)	0.00695 (inactive)	2.58% (inactive)	9.37% (inactive)
O=C(c1cccc(F)c1)N1CCc2ccccc21	490	3.5% (inactive)	-1.6% (inactive)	107	-9.7% (inactive)	114	-0.478 (inactive)	-1.8e-05 (inactive)	0.0055 (inactive)	0.0423% (inactive)	27.3% (inactive)
COC(=O)c1c(O)ccc(Oc2ccccc2)c1C(=O)OC	667	-5.3% (inactive)	28.9% (inactive)	71.8	-17.9% (inactive)	107	-0.257 (inactive)	-2.9e-06 (inactive)	0.0066 (inactive)	15.3% (inactive)	21.8% (inactive)
OCc1cn(-c2ccccc2)nc1-c1ccc2c(c1)OCCO2	438	4.2% (inactive)	-10.7% (inactive)	99.4	-84% (inactive)	112	-0.532 (inactive)	-4.4e-05 (inactive)	0.00702 (inactive)	-51.8% (inactive)	-135% (inactive)
COc1cccc(C(=O)Nc2cc(C)c3c(=O)oc4ccccc4c3n2)c1	526	0.3% (inactive)	9.3% (inactive)	93.9	-0.1% (inactive)	92.8	-0.429 (inactive)	-3.7e-05 (inactive)	0.00602 (inactive)	10.3% (inactive)	22.2% (inactive)
COc1ccc(C2C(C(=O)Nc3cccnc3)=C(C)Nc3nc(-c4cccs4)nn32)cc1OC (stereo not drawn)	543	5.1% (inactive)	2.5% (inactive)	84.7	3.4% (inactive)	104	-0.593 (inactive)	-4.3e-05 (inactive)	0.0064 (inactive)	7.94% (inactive)	31.3% (inactive)
Cc1cc(Nc2ccccc2)n(-c2ccccc2)n1	329	-3.3% (inactive)	27.4% (inactive)	114	-44.7% (inactive)	128	-0.499 (inactive)	-2.4e-05 (inactive)	0.00371 (inactive)	-15% (inactive)	-36.8% (inactive)
O=C(c1cccnc1)N1CCc2ccccc21	414	3% (inactive)	1.6% (inactive)	108	24.6% (inactive)	95.4	-0.468 (inactive)	1.9e-05 (inactive)	0.00635 (inactive)	10% (inactive)	43.9% (inactive)
O=C1CC(c2cccs2)CC2=C1C(c1ccccc1)n1ncnc1N2 (stereo not drawn)	577	3.1% (inactive)	4.6% (inactive)	90.7	-72.5% (inactive)	98.9	-0.597 (inactive)	4.2e-06 (inactive)	0.00446 (inactive)	13.5% (inactive)	25.2% (inactive)
CCCCCCC(C)n1[nH]c(=O)c2c(C)cc(=O)[nH]c21 (stereo not drawn)	675	8.2% (inactive)	-12.3% (inactive)	105	-6.2% (inactive)	91.9	-0.61 (inactive)	-1.7e-05 (inactive)	0.00325 (inactive)	3.89% (inactive)	-2.25% (inactive)
O=C(CSc1nnc(COc2ccc(Cl)cc2)o1)N1CCN(c2ccccc2)CC1	359	-0.5% (inactive)	-18.8% (inactive)	98.2	-83.8% (inactive)	110	-0.501 (inactive)	-3.2e-06 (inactive)	0.00706 (inactive)	5.53% (inactive)	-9% (inactive)
Cc1cccc(NC(=O)COc2ccc(Br)cc2)n1	457	-12.1% (inactive)	-8.7% (inactive)	110	26.7% (inactive)	124	-0.437 (inactive)	6.5e-05 (inactive)	0.00667 (inactive)	2.6% (inactive)	-9.96% (inactive)
O=C(CSc1n[nH]c(-c2ccco2)n1)Nc1sc2c(c1C(=O)Nc1ccccc1)CCCC2	298	-4.3% (inactive)	3.5% (inactive)	88.7	-73.5% (inactive)	91	-0.447 (inactive)	-3.7e-05 (inactive)	0.00332 (inactive)	4.06% (inactive)	21.7% (inactive)
CCOC(=O)Cc1csc(NC(=O)CSc2nnc(C)n2C)n1	585	3.3% (inactive)	17.4% (inactive)	101	-8.1% (inactive)	108	-0.448 (inactive)	-2.5e-05 (inactive)	0.00393 (inactive)	-24.8% (inactive)	-19.7% (inactive)
CN(C)C(=O)N1CCC(C(=O)NC2CCCCCCC2)CC1	545	7.4% (inactive)	36.8% (active)	49.6	-48.1% (inactive)	106	-0.381 (inactive)	-2.2e-05 (inactive)	0.00533 (inactive)	13% (inactive)	18.9% (inactive)
CCOc1cc(S(=O)(=O)Nc2ccccn2)ccc1F	382	4.8% (inactive)	0.1% (inactive)	107	29.7% (inactive)	99.7	-0.62 (inactive)	4.6e-06 (inactive)	0.0046 (inactive)	5.64% (inactive)	-11.5% (inactive)
O=C(Nc1cccc(O)c1)c1ccccc1	474	18.5% (inactive)	6% (inactive)	98.6	-32.9% (inactive)	102	-0.521 (inactive)	5e-06 (inactive)	0.00606 (inactive)	-19.1% (inactive)	-29.4% (inactive)
O=C(NC1CC1)C1CCN(c2ccc(S(=O)(=O)N3CCOCC3)cc2)CC1	735	-4.1% (inactive)	-4.3% (inactive)	110	-14.8% (inactive)	101	-0.476 (inactive)	-5e-06 (inactive)	0.00268 (inactive)	-7.23% (inactive)	20.7% (inactive)
CCOC(=O)C1=C(CS(=O)(=O)c2ccc(F)c(C)c2)NC(=O)NC1c1ccc(O)c(O)c1 (stereo not drawn)	619	-0.8% (inactive)	8.1% (inactive)	112	-35.7% (inactive)	116	-0.576 (inactive)	-2.4e-05 (inactive)	0.00703 (inactive)	-1.61% (inactive)	5.18% (inactive)
CCc1ccc(CCC(=O)Nc2ccc(C)c(C)c2)o1	255	5.2% (inactive)	-4.6% (inactive)	80.2	-34.3% (inactive)	99.6	-0.4 (inactive)	-5.2e-05 (inactive)	0.006 (inactive)	-22.6% (inactive)	-50% (inactive)
Cc1ccc(-c2noc(CCC(=O)NCCc3ccccc3Cl)n2)cc1	287	-1.2% (inactive)	19.9% (inactive)	91	5.2% (inactive)	88.4	-0.409 (inactive)	-3.6e-05 (inactive)	0.00258 (inactive)	10.3% (inactive)	21.8% (inactive)
O=C(O)C1CC=CCC1C(=O)Nc1ccc(S(=O)(=O)N2CCCc3ccccc32)cc1 (stereo not drawn)	335	-7.5% (inactive)	-17.2% (inactive)	92.3	-43.1% (inactive)	126	-0.599 (inactive)	-3.1e-05 (inactive)	0.00437 (inactive)	46% (inactive)	-62.7% (inactive)
COc1ccccc1CN1CCCC(C(=O)N(C)Cc2ccccc2)C1 (stereo not drawn)	739	-3.4% (inactive)	23.6% (inactive)	99.1	-218% (inactive)	126	-0.37 (inactive)	-9.6e-06 (inactive)	0.00506 (inactive)	7.15% (inactive)	33.5% (inactive)
COc1ccc(/C(O)=C2/C(=O)C(=O)N(CCCN(C)C)C2c2ccc(Cl)cc2)cc1OC (stereo not drawn)	332	4.5% (inactive)	-28.5% (inactive)	122	-11.6% (inactive)	112	-0.527 (inactive)	-3.6e-05 (inactive)	0.00513 (inactive)	12.7% (inactive)	10.6% (inactive)
